In all, about 37,000 compounds went through this assay and about 290 (0.78%) were called active. Not shown: some 10% with an inconclusive outcome.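 The calls were made as follows: active = mean inhibition of at least 10% in the main channel, exceeding the control channel by a set limit; inconclusive = inhibition of 10% or more but channel gap under a set limit; inactive = mean inhibition below 10%.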 Many of the other results were omitted from the sample, so actives are more common in it than they were.
Assay: inhibitors of DUX4-driven ZSCAN4 reporter expression, primary screen, 293T cells, Gaussia and Italica luciferase (AID 1224904);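 as to activity change, negative = inhibition: 0% = median of neutral control wells and -100% = median of positive control wells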
Conditions: 293T-iDUX4 ZSCAN4-Gaussia luciferase reporter, 24 h, stronger effect = lower value, concentration not given here; for Gaussia minus Italica difference: measured here: selective DUX4 reporter inhibition
[1] = measured here: Italica tet-on control reporter

| SMILES | activity change, negative = inhibition | activity change, negative = inhibition [1] [%] | Gaussia minus Italica difference [%] |
| --- | --- | --- | --- |
| COc1ccccc1-c1ccc2n(c1=O)C[C@@H]1[C@@H](CO)[C@H](C(=O)NCc3ccccc3Cl)N[C@H]21 | -0.143% (inactive) | -7.51 | 7.37 |
| COc1ccc(C#Cc2ccc3c(c2)[C@H]2[C@H](CCN2Cc2nccs2)[C@@H](CO)N3)cc1 | -46.9% (active) | -18.3 | -28.6 |
| CCCNC(=O)N1C[C@@H](O)COC[C@@H]2O[C@H](CC(=O)N3CCN(C)CC3)CC[C@H]21 | 1.94% (inactive) | 0.769 | 1.17 |
| CO[C@H]1CN(C)C(=O)c2ccc(NS(C)(=O)=O)cc2OC[C@@H](C)N(Cc2ccccc2)C[C@@H]1C | 3.45% (inactive) | 1.74 | 1.71 |
| CN(C)c1ccc2c(c1)[C@H]1C[C@H](CC(=O)O)O[C@H](CO)[C@H]1O2 | 1.12% (inactive) | 6.76 | -5.64 |
| CCCNC(=O)C[C@H]1CC[C@H]2[C@H](COc3ccc(NC(=O)CC)cc3C(=O)N2C)O1 | 2.97% (inactive) | -1.81 | 4.79 |
| CCCC(=O)Nc1ccc2c(c1)C(=O)N(C)[C@@H]1CC[C@H](CC(=O)NCCN3CCCCC3)O[C@@H]1CO2 | -1.36% (inactive) | 5.24 | -6.6 |
| C[C@@H](O)C#Cc1ccc([C@@H]2[C@H]3CN(S(=O)(=O)c4ccccc4)CCCCN3[C@H]2CO)cc1 | 25.7% (inactive) | 12.9 | 12.9 |
| O=C(C[C@@H]1CC[C@@H]2[C@H](COC[C@H](O)CN2C(=O)c2cccnc2)O1)NC1Cc2ccccc2C1 | 3.73% (inactive) | -3.66 | 7.39 |
| O=C(CN1CCOCC1)N1C[C@@H]2N[C@H](C1)C2c1ccc(-c2ccncc2)cc1 (some centres not stated) | 15.1% (inactive) | 19.9 | -4.83 |
| COCC#Cc1cnc2c(c1)C(=O)N([C@H](C)CO)C[C@H](C)[C@H](CN(C)Cc1ccc(-c3ccccc3)cc1)O2 | -1.2% (inactive) | -1.59 | 0.393 |
| O=C(Nc1cccc(F)c1)N1CC(=O)N2[C@H](CO)[C@H](c3ccc(C#CC4CC4)cc3)[C@@H]2C1 | 2.91% (inactive) | -11.7 | 14.6 |
| C/C=C/c1ccc2c(c1)O[C@@H](CN(C)C(=O)c1ccccn1)[C@H](C)CN([C@@H](C)CO)S2(=O)=O | -2.65% (inactive) | 3.66 | -6.3 |
| C[C@@H]1CN([C@@H](C)CO)C(=O)c2c(c3ccccc3n2C)-c2ccccc2CO[C@@H]1CN(C)S(=O)(=O)c1cccs1 | 10.1% (inactive) | 4.92 | 5.19 |
| CCS(=O)(=O)N1CCC2(CC1)CN[C@H](CO)c1c2c2ccc(OC)cc2n1C | 14.5% (inactive) | 10.9 | 3.59 |
| CCCN1C[C@@H](C)[C@@H](OC)CN(C)C(=O)c2cc(NC(=O)Nc3cccc(F)c3)ccc2OC[C@@H]1C | -9.36% (inactive) | -5.66 | -3.7 |
| COc1ccc2c3c(n(C)c2c1)[C@H](CO)N(Cc1ccccc1F)CC31CN(C(=O)C2CCC2)C1 | 6.19% (inactive) | 3.73 | 2.45 |
| O=C(C[C@H]1CC[C@@H]2[C@H](COC[C@@H](O)CN2C(=O)Nc2ccc(Cl)cc2)O1)NC1Cc2ccccc2C1 | -9.05% (inactive) | -0.9 | -8.14 |
| Cc1ccccc1-c1ccc([C@H]2[C@H](CO)N3C(=O)CN(C(=O)c4cccnc4)C[C@@H]23)cc1 | 6.89% (inactive) | 11.7 | -4.8 |
| C[C@H]1CN([C@@H](C)CO)S(=O)(=O)c2ccc(-c3ccncc3)cc2O[C@H]1CN(C)S(C)(=O)=O | -0.678% (inactive) | 4.8 | -5.48 |

| SMILES | activity change, negative = inhibition | activity change, negative = inhibition [1] [%] | Gaussia minus Italica difference [%] |
| --- | --- | --- | --- |
| O=C1CCC(=O)N[C@H](c2ccccc2)C/C=C\CCN1 | -2.86% (inactive) | -3.05 | 0.183 |
| CCC(=O)N1[C@H](CO)[C@@H]2c3ccccc3N(S(=O)(=O)c3ccccc3C)C[C@@H]21 | -0.934% (inactive) | -0.843 | -0.0907 |
| CCC(=O)N1[C@H](C(=O)NCc2ccc(F)cc2)[C@@H](CO)[C@@H]2Cn3c(ccc(C4=CCCCC4)c3=O)[C@@H]21 | 2.81% (inactive) | -5.8 | 8.61 |
| O=C(C[C@@H]1CC[C@@H]2[C@H](COC[C@H](O)CN2CC2CCOCC2)O1)NCC1CCCCC1 | 3.21% (inactive) | 11.5 | -8.33 |
| O=C(C1CCCC1)N1CC2(C1)[C@H](c1ccccc1)[C@H](CO)N2CCC(F)(F)F | -0.604% (inactive) | 2.75 | -3.36 |
| O=C(C1CCC1)N1C[C@@H]2N[C@H](C1)C2c1ccc(-c2cncnc2)cc1 (some centres not stated) | -25.8% (active) | -0.405 | -25.4 |
| O=C(Cc1ccccc1)N1C[C@H]2[C@@H](c3ccccc31)[C@H](CO)N2C(=O)c1ccc(F)cc1 | 0.616% (inactive) | 2.82 | -2.21 |
| CCN(C[C@@H]1[C@H](c2ccccc2)[C@@H](CO)N1CC1CC1)C(=O)c1ccccn1 | -3.34% (inactive) | -1.85 | -1.49 |
| COc1ccc(S(=O)(=O)N2CCCCN3[C@H](CO)[C@@H](c4ccc(C#CC(C)C)cc4)[C@H]3C2)cc1 | -31.7% (active) | -3.69 | -28 |
| C[C@@H]1CN([C@@H](C)CO)C(=O)c2c(c3ccccc3n2C)-c2ccccc2CO[C@H]1CN(C)C(=O)C1CC1 | 7.74% (inactive) | 14.6 | -6.9 |
| CCCN1[C@H](C(=O)N2CCCCC2)[C@@H](CO)[C@@H]2Cn3c(ccc(-c4ccccc4F)c3=O)[C@@H]21 | -5.69% (inactive) | -0.135 | -5.56 |
| COc1ccc(NC(=O)N(C)C[C@@H]2OCc3cn(nn3)CCCC(=O)N([C@H](C)CO)C[C@H]2C)c(OC)c1 | -6.81% (inactive) | 4.76 | -11.6 |
| CCC(=O)Nc1ccc2c(c1)C(=O)N(C)C[C@H](OC)[C@@H](C)CN(Cc1nccs1)[C@H](C)CO2 | -5.35% (inactive) | 4.67 | -10 |
| COC(=O)[C@@H]1[C@@H](CO)[C@@H]2Cn3c(ccc(-c4ccccc4F)c3=O)[C@@H]2N1CC1CCOCC1 | -4.32% (inactive) | 8.44 | -12.8 |
| CN(C)C(=O)[C@@H]1[C@@H](CO)[C@@H]2Cn3c(cccc3=O)[C@H]1N2CC1CCCCC1 | -1.56% (inactive) | -4.57 | 3 |
| CCC(=O)N1CC2(C1)[C@@H](c1ccccc1)[C@H](CO)N2CC1CCOCC1 | -0.159% (inactive) | 8.93 | -9.09 |
| COc1ccc(CNC(=O)C[C@H]2C[C@@H]3c4cc(NC(=O)NC5CCCC5)ccc4O[C@@H]3[C@H](CO)O2)cc1 | 8.81% (inactive) | 6.85 | 1.96 |
| CCCNC(=O)Nc1ccc2c(c1)C(=O)N(C)C[C@H](OC)[C@H](C)CN[C@@H](C)CO2 | 5.48% (inactive) | 4.45 | 1.03 |
| CCC(=O)N1CCC2(CC1)CN(Cc1cccc(Cl)c1)[C@@H](CO)c1c2c2ccc(OC)cc2n1C | -5.44% (inactive) | -3.43 | -2.02 |
| COCC(=O)N1[C@@H](CO)[C@H](c2ccccc2)C12CN(C(=O)NC1CCCCC1)C2 | 12.7% (inactive) | 4.2 | 8.54 |

| SMILES | activity change, negative = inhibition | activity change, negative = inhibition [1] [%] | Gaussia minus Italica difference [%] |
| --- | --- | --- | --- |
| O=C(CC1CC1)Nc1ccc2c(c1)[C@@H]1C[C@@H](CC(=O)NC3CCCCC3)O[C@H](CO)[C@@H]1O2 | 5.02% (inactive) | 5.44 | -0.425 |
| COc1cccc(CNC(=O)[C@@H]2[C@@H](CO)[C@@H]3Cn4c(ccc(-c5ccncc5)c4=O)[C@H]2N3C(C)=O)c1 | -3.74% (inactive) | -3.37 | -0.373 |
| CCCNC(=O)N1C[C@@H](O)COC[C@H]2O[C@H](CC(=O)NCCCN3CCOCC3)CC[C@@H]21 | 5.88% (inactive) | 6.39 | -0.509 |
| C[C@H](CO)N1C[C@H](C)[C@@H](CN(C)Cc2ccc(C(F)(F)F)cc2)OCc2ccccc2-c2c(n(C)c3ccccc23)C1=O | -40.3% (active) | -11 | -29.3 |
| O=C(CCN1CCCCC1)NCC[C@@H]1CC[C@H](NS(=O)(=O)c2cccc(Cl)c2)[C@H](CO)O1 | 5.38% (inactive) | -7.23 | 12.6 |
| O=C(NCC1CC1)[C@@H]1[C@@H](CO)[C@@H]2Cn3c(ccc(-c4ccncc4)c3=O)[C@@H]2N1Cc1cocn1 | -0.331% (inactive) | -1.44 | 1.11 |
| CCC(=O)N1CC2(C1)CN(Cc1nccs1)[C@@H](CO)c1c2c2ccc(OC)cc2n1C | 20% (inactive) | 2.76 | 17.3 |
| COCC(=O)N[C@@H]1C=C[C@@H](CC(=O)N2CCCCC2)O[C@@H]1CO | 6.06% (inactive) | -1.08 | 7.14 |
| COc1cccc(CN2[C@H](CO)[C@@H]3c4ccccc4N(C(=O)c4ccncc4)C[C@@H]32)c1 | -3.19% (inactive) | 4.06 | -7.25 |
| COc1ccccc1NC(=O)N1[C@@H]2CNC[C@H]1C2c1ccc(-c2ccccc2C)cc1 (some centres not stated) | 17.2% (inactive) | 3.5 | 13.7 |
| CC=Cc1ccc2n(c1=O)C[C@@H]1[C@@H](CO)[C@H](C(=O)NCCC)[C@H]2N1C(=O)C1CC1 (mixture of isomers) | 3.79% (inactive) | 5.5 | -1.71 |
| C[C@@H]1CN([C@@H](C)CO)C(=O)c2c(c3ccccc3n2C)-c2ccccc2CO[C@@H]1CN(C)S(=O)(=O)CC(F)(F)F | 18.5% (inactive) | 1.21 | 17.3 |
| Cc1noc(C)c1S(=O)(=O)N(C)C[C@@H]1OCc2ccccc2-c2ccccc2C(=O)N([C@@H](C)CO)C[C@H]1C | 1.81% (inactive) | 12.5 | -10.7 |
| C[C@@H]1CN([C@H](C)CO)S(=O)(=O)c2ccc(C#CC3CCCC3)cc2O[C@@H]1CN(C)Cc1ccccc1C(=O)O | -1.04% (inactive) | -2.07 | 1.03 |
| C[C@H]1CN([C@@H](C)CO)C(=O)c2c(c3ccccc3n2C)-c2ccccc2CO[C@H]1CN(C)Cc1ccc2c(c1)OCO2 | 3.62% (inactive) | -0.444 | 4.06 |
| COc1cc(CN2CC3(CN(S(=O)(=O)c4cn(C)cn4)C3)c3c(n(C)c4cc(OC)ccc34)[C@H]2CO)cc(OC)c1 | -2.88% (inactive) | -0.316 | -2.57 |
| O=C([C@H]1[C@H](CO)[C@H]2Cn3c(cccc3=O)[C@@H]1N2Cc1cocn1)N1CCCCC1 | 0.941% (inactive) | 1.28 | -0.343 |
| CN1[C@@H]2c3ccc(-c4ccc(F)cc4)c(=O)n3C[C@H]1[C@H](CO)[C@H]2C(=O)NC1CCC1 | 6.4% (inactive) | -1.88 | 8.27 |
| COCC(=O)N1CC2(C1)[C@H](c1ccc(-c3cccc(F)c3)cc1)[C@@H](CO)N2C(=O)COC | 6.28% (inactive) | 3.24 | 3.04 |

Source: PubChem BioAssay AID1224904 (Broad Institute, 2016)
